# 3T3 cytotox – Cytotoxic Profiling in NIH 3T3 Cell Line of Diverse Libraries Using Quantitative High-Throughput Screening; NIH 3T3 viability, CellTiter-Glo ATP luminescence, 48-72 h; Potency, µM (series often up to 96.7 µM), for the others: at the top dose activity change, negative = cytotoxicity, most hits filed as inhibitors; 94,000 compounds, 4.3% hits; AID 1345082, 2018; further: on the % scale 0 is the no-effect control and ±100 the full control effect; nearly all actives have a fitted effect of over 55% in size
#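 Cytotoxicity is measured as loss of cellular ATP: NIH 3T3 cells (400/well) are exposed to compound for 48 or 72 hr at 37 °C, then CellTiter-Glo luminescence is imaged after 10 min at room temperature.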
# HEK293 tox – Cytotoxic Profiling in HEK 293 Cell Line of Diverse Libraries Using Quantitative High-Throughput Screening | HEK 293 viability, ATP luminescence (CellTiter-Glo), 48-72 h | Potency, µM (doses to about 115 µM), for the others: top-dose activity change, negative = cytotoxicity, usual class: inhibitors | 94,000 compounds, 6.6% hits | AID 1345083, 2018; further: on the % scale 0 is the no-effect control and ±100 the full control effect; nearly all actives have a fitted effect of over 60% in size
#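 HEK 293 cells seeded at 250 cells/well were exposed to compound for 48 or 72 hr at 37 degree Celsius. Viability taken as ATP content by CellTiter-Glo luminescence.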
# SNCA viab count – GF-AFC viability counterscreen for inhibitors of alpha-synuclein gene (SNCA) expression; 150,000 compounds, 0.12% hits; HEK-293-SNCA-luc viability, GF-AFC fluorescence, 24 h; Potency, µM (series often up to 57.1 µM), for inactives: at the highest dose activity change, negative = cytotoxicity, most hits filed as cytotoxic;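 further: 0% = DMSO-treated cells and -100% = medium-only wells without cells; nearly all actives have a fitted effect of over 30% in size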
#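 Cytotoxicity counterscreen: after 24 h compound treatment of genome-edited SNCA-luciferase HEK-293 cells, live-cell protease substrate GF-AFC read by fluorescence after 30 min; activity scaled between DMSO (0%) and medium-only (-100%), curves Hill-fitted.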
# hNpr1 antagonist – Natriuretic polypeptide receptor (hNpr1) antagonism - Primary qHTS; Atrial natriuretic peptide receptor 1 (Homo sapiens), P16066; HEK293 hNpr1 GloSensor cGMP, ANP-stimulated luminescence; Potency, µM (series often up to 46.3 µM), for inactives: at the top dose activity change, negative = inhibition, hits mostly inhibitors; 76,000 compounds, 1.6% hits; AID 1347048, 2019; calls by dose curve; further: on the % scale 0 is the no-effect control and ±100 the full control effect; nearly all actives have a fitted effect of over 60% in size
#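 HEK293 cells stably expressing human Npr1 and cGMP GloSensor pGS-40F, loaded 2 h with 2% GloSensor reagent, given compound 30 min at room temperature. Luminescence read before and 20 min after 0.1 nM hNppA.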
# SNCA expr inhib – Primary qHTS assay for inhibitors of alpha-synuclein gene (SNCA) expression. HEK-293 SNCA-luciferase knock-in, luminescence, 24 h. Potency, µM (titrated, usually from 57.2 µM), without a hit: at the top dose activity change, negative = inhibition, hits mostly inhibitors. 140,000 compounds, 0.17% hits. AID 1671194, 2021;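 further: plate controls were DMSO cells for no effect and cell-free wells for full effect; nearly all actives have a fitted effect of over 45% in size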
# FLuc inh-1 – Firefly luciferase inhibition profiling of diverse chemical library using quantitative high-throughput screening. purified P. pyralis luciferase, luminescence, biochemical. Potency, µM (doses to about 115 µM), actives largely listed as inhibitors. 76,000 compounds, 2.5% hits; further: on the % scale 0 is the no-effect control and ±100 the full control effect; nearly all actives have a fitted effect of over 65% in size
#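 Luminescence read by CCD imager after adding enzyme (10nM final) to wells holding compound, titrated in qHTS. Substrates 10uM each D-luciferin and ATP; buffer 50mM Tris acetate pH 7.5, 10mM Mg acetate, Tween-20, BSA.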
# FLuc SDR no ATP – Firefly luciferase (FLuc-C-HiBiT) SDR gain of signal screen - without ATP; Purified FLuc-C-HiBiT, Nano-Glo HiBiT luminescence, no ATP; AID 1963318, 2024; Potency, µM (series often up to 32.7 µM), inactives show at the highest dose activation (signal gain), hits mostly activators; shares compounds with FLuc inh-1; 1,300 compounds, 7.8% hits; further: nearly all actives have a fitted effect of over 55% in size
# FLuc SDR ATP – Firefly luciferase (FLuc-C-HiBiT) SDR gain of signal screen - plus ATP; shares compounds with FLuc inh-1; purified FLuc-C-HiBiT + ATP, HiBiT complementation luminescence; Potency, µM (series often up to 32.7 µM), inactives show at the highest dose activation (gain of signal), actives largely listed as activators; 1,300 compounds, 8.7% hits; AID 1963319, 2024;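 further: signal reports ligand binding via conformational change of the enzyme rather than luciferase catalysis; % of control where 0% means no effect; nearly all actives have a fitted effect of over 55% in size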
# FLuc inh-2 – Firefly luciferase (FLuc-C-HiBiT) enzymatic inhibition screen - Functional assay; purified FLuc-C-HiBiT enzyme, luciferin luminescence; shares compounds with FLuc inh-1; 1,300 compounds, 42% hits; Potency, µM (titrated, usually from 32.7 µM), for inactives: top-dose activity change, negative = inhibition, most hits filed as inhibitors; further: on the % scale 0 is the no-effect control and ±100 the full control effect; nearly all actives have a fitted effect of over 70% in size
# Active calls of the source: *; i = inactive; ? = inconclusive; . = no result shown; ! = not confirmed by another sample; [ ] = dose if it differs, or a comment. Shown are actives, neighbours in structure and some others; about 7.4% of the full set was active somewhere. Unless noted, the call rests on the fitted dose curve; in most records, active means well fitted curve in the direction sought with a large enough effect; inconclusive means small, poorly fitted or top-dose-only effect, or another doubt; inactive means no such curve, though single readings can be large; an effect the other way counts as inactive or inconclusive. Potency means the concentration at half of the fitted maximal effect.
SMILES,3T3 cytotox,HEK293 tox,SNCA viab count,hNpr1 antagonist,SNCA expr inhib,FLuc inh-1,FLuc SDR no ATP,FLuc SDR ATP,FLuc inh-2
Cc1nc(N2CCCCC2)n(CC(=O)Nc2ccc(Cl)cc2)c(=O)c1C,-16%,-12%,-3%,3%,-27%,i,.,.,.
Nc1nc2c([nH]c(=O)n2C2CC(O)C(CO)O2)c(=O)[nH]1 (stereo not given),.,.,.,.,.,.,13%,11%,6%
O=C(c1ccco1)N1CCC(Cc2nc(-c3ccccc3)no2)CC1,?,?,3%,?,49%,i,.,.,.
OC1CCN(c2ncnc3c2cnn3-c2ccccc2)CC1,.,.,.,.,.,.,25%,?,?
CN(C)c1nccnc1OC1CCN(C(=O)c2ccccc2Br)C1 (stereo not given),-15%,-1%,2%,-10%,103%,?,.,.,.
O=C(NCc1ccc(F)cc1)c1ccc2oc(-c3cccnc3)nc2c1,-10%[138 µM],?,-5%[87.6 µM],.,1%[87.6 µM],.,.,.,.
Cc1ccc(-c2cc3c(=O)n(CCNC(=O)c4cccnc4)ccn3n2)c(C)c1,?,?,-3%,5%,93%,8.9µM*,30%,?,?
COc1cccc(C(=O)N2CC(Oc3cccc(-c4nc(-c5ccccc5)no4)c3)C2)c1,?,?,-1%,-4%,19%,?,.,.,.
COc1ccc(-c2nc3ncccc3[nH]2)cc1,79µM*!,79µM*,-17%[87.6 µM],-17%[70.6 µM],-26%[87.6 µM],13µM*,?,?,16µM*
CC1C/C=C/C=C\CCCCC(O)C/C=C/C(=O)O1 (stereo not given),.,.,-3%,.,.,.,.,.,.
COc1ccc(-c2noc([C@@H]3CCCN3Cc3ccccc3OC)n2)cn1,?,?,-10%[87.6 µM],-3%[70.6 µM],5%[87.6 µM],i,.,.,.
CCCC1c2nccn2CCCN1C(=O)c1ccc(OC)nc1OC (stereo not given),-7%,?,-7%,-16%,8%,i,.,.,.
Cc1cn2nc(C(=O)NCc3ccccn3)cc2c(N2CCCC2)n1,-24%,12%,1%,8%,?,i,.,.,.
COc1ccc(C(=O)N2CCn3c(nnc3-c3ccncc3)C2)cc1,-6%,-7%,-3%,.,-9%,.,.,.,.
CCOc1ccc(-c2cc(CCCC(=O)NCCc3ccc(OC)c(OC)c3)no2)cc1,.,.,14%,.,?,.,19%,?,?
Cc1cccc(NC(=O)c2c(N)sc3c2CCC(C)C3)c1 (stereo not given),.,.,-11%,.,154%,.,8%,7%,?
COc1ccc(-c2cc(-c3cn[nH]c3)c3cncn3c2)cn1,?,?,-9%[87.6 µM],-3%[70.6 µM],?,i,.,.,.
O=C(c1cccc(Cl)c1)N1CCC(c2n[nH]c(=O)n2-c2ccccc2)CC1,?,9%,12%,0%,-21%,i,.,.,.
COc1ccc(CN2C=C(C(=O)OCc3noc(-c4ccc(C)c(C)c4)n3)C(C)=NS2(=O)=O)cc1,-25%,?,10%,?,-9%,i,.,.,.
COc1ccc(-c2cc(N3CCCC(NC(=O)c4ccc(OC)cc4OC)C3)n[nH]2)cc1 (stereo not given),?,45µM*,?,-12%,38%,13µM*,21%,14%,?
O=C(O)c1ccc(-c2noc(-c3ccc(C(F)(F)F)cc3)n2)cc1,.,.,.,.,.,.,?,0.44µM*,0.31µM*
O=C(Nc1nc2c(s1)CCCC2)C1CC(=O)N(c2n[nH]c3ccccc23)C1 (stereo not given),-24%,?,-4%,-17%,-21%,i,.,.,.
COc1ccc(CN2C[C@H](O)C[C@H]2c2nc(-c3ccc(F)cc3)no2)c(OC)c1OC,-18%[174 µM],-27%[172 µM],-10%[87.6 µM],1%[70.6 µM],137%[87.6 µM],i,.,.,.
CC(C)C[C@@H]1N[C@H](C(=O)O)Cc2cn(CC3CC3)c3cccc1c23,?,?,-11%[87.6 µM],?,-11%[87.6 µM],i,.,.,.
CCCS(=O)(=O)N1CCC(N2C(=O)[C@H](OCCOC)[C@@H]2c2ccncc2)CC1,-19%,i,-6%,3%,?,i,.,.,.
SMILES,3T3 cytotox,HEK293 tox,SNCA viab count,hNpr1 antagonist,SNCA expr inhib,FLuc inh-1,FLuc SDR no ATP,FLuc SDR ATP,FLuc inh-2
COc1ccc(-c2noc([C@@H]3Cc4nc[nH]c4CN3C(=O)Nc3ccc(Cl)cc3)n2)cc1,?,?,?,-25%,13%,13µM*,13%,8%,-13%
CC#CCn1c(N2CCCC(N)C2)nc2c1c(=O)n(Cc1nc(C)c3ccccc3n1)c(=O)n2C (stereo not given),.,.,-22%,.,.,.,.,.,.
CC1CCCN(c2ncnc3c2cnn3-c2ccc(Cl)cc2)C1 (stereo not given),.,.,.,.,.,.,2.8µM*,0.25µM*,0.12µM*
CSc1ccc(CNC(=O)C2CCN(C(=O)c3ncn4c3COC(c3ccccc3)C4)CC2)cc1 (stereo not given),i,9%,-7%,-19%,20%,13µM*,16%,?,?
O=C(NCC(F)(F)F)C1CCCN1c1nc2ncccc2o1 (stereo not given),i,i,2%[87.6 µM],-1%[70.6 µM],11%[87.6 µM],i,11%[49.3 µM],7%[49.3 µM],6%[49.3 µM]
CCc1cccc(NC(=O)c2cc(-c3ccc[nH]3)n[nH]2)c1,-14%,-5%,4%,2%,32%,8.9µM*,12%,8%,?
N#Cc1ccc(C(=O)Nc2ccc([C@H]3OCC(=O)N(C4CCOCC4)[C@@H]3CO)cc2)cc1,1%,-4%,0%,0%,3%,i,.,.,.
